Source: PubChem BioAssay
Compounds with a hit are over-represented: about 2.5% of the library has one in this group of screens.
c-Myc SMM: binders of human c-Myc | calls only | 17,000 tested, 1.5% active | small molecule microarray, His-c-Myc binding, anti-His fluorescence;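 active means spot fluorescence over background with P-value below 7% in all four replicate spots, showing protein binding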;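 further: score is binary with 100 for all four spots passing and 0 otherwise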
STAT3 SMM: binds human STAT3 on microarray | P40763 | Small molecule microarray, His-STAT3 binding, anti-His fluorescence | calls only | 17,000 tested, 0.2% active | AID 624138;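 active means compounds whose four printed spots each show fluorescence over background unusually high for their array block, chance value under 7%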
mut p53 SMM: mutant p53 (human) binding | calls only | AID 624136 | 17,000 tested, 0.4% active | small molecule microarray binding, anti-GST fluorescence;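 active means compounds whose four printed spots each glow above background more than chance allows, each with a p-value under 7%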
NFkB SMM: binders of human NF-kappa-B p105; P19838; Small molecule microarray, anti-His fluorescence binding; calls only; 17,000 tested, 1.3% active; AID 624139;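 active means spot fluorescence over background significantly raised, with a chance value under 7% in all four replicate spots of the compound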;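 further: probe protein is his-tagged human p50 processed subunit at 1 µg/ml; raw spot fluorescence signals with no normalization applied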
Target sequence (P19838 1-433 limits assumed): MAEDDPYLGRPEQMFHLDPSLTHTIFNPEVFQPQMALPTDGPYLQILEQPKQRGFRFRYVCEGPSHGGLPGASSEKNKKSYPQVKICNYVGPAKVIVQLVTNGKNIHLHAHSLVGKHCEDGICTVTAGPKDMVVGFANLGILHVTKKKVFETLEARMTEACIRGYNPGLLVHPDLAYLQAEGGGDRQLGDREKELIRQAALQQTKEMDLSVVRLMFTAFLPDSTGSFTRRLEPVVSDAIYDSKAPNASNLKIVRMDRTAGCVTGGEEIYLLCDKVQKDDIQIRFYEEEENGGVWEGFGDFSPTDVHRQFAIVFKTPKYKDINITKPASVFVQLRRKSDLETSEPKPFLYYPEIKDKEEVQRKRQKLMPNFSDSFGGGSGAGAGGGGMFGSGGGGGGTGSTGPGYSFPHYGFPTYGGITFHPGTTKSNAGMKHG
An asterisk follows results filed as active; i = inactive; + = active, no number.

SMILES | c-Myc SMM | STAT3 SMM | mut p53 SMM | NFkB SMM
CC(C)NC(=O)Nc1cccc2c1O[C@@H](CN(C)Cc1ccc(C(F)(F)F)cc1)[C@H](C)CN([C@@H](C)CO)C2=O | + | i | i | +
COc1c(O)ccc2c1C(=O)c1c(O)cc(C)cc1C2[C@@H]1O[C@H](CO)[C@@H](O)[C@H](O)[C@H]1O (some centres not stated) | i | i | i | i
Cn1nnnc1SCCNC/C=C/c1ccccc1 | + | i | i | i
Cc1cc(C)cc(C(=O)N(C)C(Cc2ccc(-c3ccccc3)cc2)C(=O)NC(Cc2c[nH]c3ccccc23)C(=O)O)c1 (configuration not stated) | i | i | i | i
C=CCOC(=O)[C@H]1[C@@H]2C(=O)O[C@@H](c3ccccc3)[C@@H](c3ccccc3)N2[C@@H](c2ccc(OCCOC(=O)[C@@H]3C[C@@H]4C(=O)N5CCC[C@H]5C(=O)N4[C@@H]3c3ccc(O)cc3)cc2)[C@]12C(=O)Nc1ccc(I)cc12 | i | i | i | i
CCCCn1c2ccccc2c2nnc(SCCN3CCOCC3)nc21 | i | i | + | i
C[C@@H]1CN([C@@H](C)CO)C(=O)c2cc(NC(=O)c3ccncc3)ccc2O[C@@H](C)CCCCO[C@@H]1CN(C)C(=O)CCC(F)(F)F | i | i | i | +
O=C(NCc1ccco1)c1cc(-c2cccc(Cl)c2)nc2ccccc12 | i | i | i | i
OCCN1CCN(CC(O)COc2ccc3c(c2)CCC3)CC1 (configuration not stated) | i | i | i | i
CC1=CC(C)(C)N2C(=O)C(=O)c3cc(OC(=O)CN4C(=O)c5cccc6cccc(c56)C4=O)cc1c32 | i | i | i | i
CC(C)c1ccccc1OCC(=O)Nc1sc2c(c1C(N)=O)CCCC2 | i | i | i | i
C[C@@H]1CCCCO[C@H](CN(C)CC2CC2)[C@@H](C)CN([C@H](C)CO)C(=O)c2cc(NC(=O)Nc3cccc4ccccc34)ccc2O1 | i | i | i | i
C[C@@H]1CCCCO[C@H](CN(C)C(=O)Nc2ccc(C(F)(F)F)cc2)[C@H](C)CN([C@H](C)CO)C(=O)c2cc(NS(C)(=O)=O)ccc2O1 | + | i | i | i
C[C@H]1CCCCO[C@H](CN(C)C(=O)CCC(F)(F)F)[C@@H](C)CN([C@@H](C)CO)C(=O)c2cc(NS(C)(=O)=O)ccc2O1 | + | i | i | +
COc1ccc(Cl)cc1NC(=S)NCCn1cc(Cl)cn1 | + | i | i | i
CC(=O)Nc1ccc(NC(=O)CSc2nnc3c4ccccc4n(C)c3n2)cc1 | i | i | i | i
COc1ccc(S(=O)(=O)NCCO)cc1-c1nnc2c3ccccc3c(C)nn12 | i | i | i | i
CCC(Oc1ccccc1)C(=O)Nc1cc2oc3ccccc3c2cc1OC (configuration not stated) | i | i | i | i
CN(C/C=C/c1ccccc1[N+](=O)[O-])CCc1ccccn1 | i | i | i | i
CC(C)NS(=O)(=O)c1ccc(OCC(N)=O)cc1 | i | i | i | i
N#Cc1c(NC(=S)NC(=O)c2cncc(Br)c2)sc2c1CCCC2 | i | i | i | i
C[C@@H]1CN([C@H](C)CO)C(=O)c2cc(NC(=O)CCC(F)(F)F)ccc2O[C@@H](C)CCCCO[C@H]1CN(C)C(=O)CCC(F)(F)F | + | i | i | +
CC(=O)Nc1cccc(OCC(=O)N(C)c2ccccc2)c1 | i | i | i | i
COc1ccc(NC(=O)Nc2ccc3c(c2)CC(=O)N([C@@H](C)CO)C[C@H](C)[C@@H](CN(C)Cc2ccc(Oc4ccccc4)cc2)O3)cc1 | i | i | + | i
C[C@@H]1O[C@@H](O[C@H]2[C@H](O[C@H]3[C@H](O[C@H]4CC[C@@]5(C)C(CC[C@]6(C)C5CC=C5[C@@H]7CC(C)(C)C[C@@H](O)[C@]7(C)CC[C@]56C)[C@@]4(C)CO)O[C@H](C(=O)O)[C@@H](O)[C@@H]3O)OC[C@H](O)[C@@H]2O)[C@H](O)[C@H](O)[C@H]1O (some centres not stated) | + | i | + | i
CC(C)NC(=O)N(C)C[C@H]1OCCCC[C@H](C)Oc2ccc(NC(=O)c3ccncc3)cc2C(=O)N([C@@H](C)CO)C[C@H]1C | i | i | i | i
Cc1c(C(=O)N(C)C2CCCCC2)sc2nc3ccc(N)cc3n12 | + | i | i | i
COC(=O)c1ccccc1NC(=O)c1cc(-c2ccccn2)nc2c(C)c(Cl)ccc12 | i | i | i | i
C[C@@H]1CCCCO[C@@H](CN(C)CC2CCCCC2)[C@H](C)CN([C@H](C)CO)C(=O)c2cc(NS(C)(=O)=O)ccc2O1 | i | i | i | +
C[C@@H]1CCCCO[C@H](CN(C)C(=O)C2CCCCC2)[C@@H](C)CN([C@@H](C)CO)C(=O)c2cc(NC(=O)c3ccncc3)ccc2O1 | i | i | i | +
